Several values for one entry are separate records, joined by “and”; a condition that tells them apart may be missing. Equal entries are not always repeated. Results filed as inconclusive are left out. Activity calls are given as the source filed them. Unless noted, calls follow the shape of the dose curve; as a rule, active = well fitted curve in the direction sought with a large enough effect; inconclusive = small, poorly fitted or top-dose-only effect, or another doubt; inactive = no such curve, though single readings can be large; an effect the other way counts as inactive or inconclusive.
Experiments:
[1] = AP1 Signaling Pathway (AID 357; active = well fitted curve in either direction with a large enough effect, not every such curve was filed as active;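 also: ME-180 reporter cells stimulated with EGF at its EC50 level; % is scaled to controls: 0 for no effect and ±100 for the full control effect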); conditions: ME-180 AP-1-bla reporter, EGF-induced, beta-lactamase ratio, 5 h; at 7.69 µM (top of the series) unless noted
Procedure, shortened: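 A ratiometric CCF4 readout (405 nm excitation; 460 and 530 nm emission) quantified AP-1-driven beta-lactamase in ME-180 cells after 5 h with compound and EC50 EGF; AC50 values were derived for activators and inhibitors.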

[2] = molecular target: Cytochrome P450 1A2 (Homo sapiens) (UniProt P05177); assay: p450-cyp1a2 (AID 410; calls by dose curve;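 also: -100% = full effect of reference inhibitor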)
Sequence of Cytochrome P450 1A2 (Homo sapiens) (P05177 whole entry, looked up): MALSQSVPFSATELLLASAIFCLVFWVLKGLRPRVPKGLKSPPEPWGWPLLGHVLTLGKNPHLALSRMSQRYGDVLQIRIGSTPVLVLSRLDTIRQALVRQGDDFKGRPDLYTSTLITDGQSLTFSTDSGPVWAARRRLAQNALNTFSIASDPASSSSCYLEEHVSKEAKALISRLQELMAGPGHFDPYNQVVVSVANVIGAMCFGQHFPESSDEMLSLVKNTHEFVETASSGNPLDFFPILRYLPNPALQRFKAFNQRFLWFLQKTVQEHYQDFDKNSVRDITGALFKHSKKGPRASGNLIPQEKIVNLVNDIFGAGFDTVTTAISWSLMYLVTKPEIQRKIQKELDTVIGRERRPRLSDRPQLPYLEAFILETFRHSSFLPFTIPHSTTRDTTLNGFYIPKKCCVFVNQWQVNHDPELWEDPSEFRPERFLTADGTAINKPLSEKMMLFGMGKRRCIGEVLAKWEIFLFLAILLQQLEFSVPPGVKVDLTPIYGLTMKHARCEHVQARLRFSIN
Procedure, shortened: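 O-Demethylation of luciferin 6' methyl ether by human CYP1A2 is monitored as luciferase luminescence. Substrate sits at Km (100uM); enzyme is 20nM. Values are scaled to 57 uM furafylline as maximal inhibition.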

[3] = NFAT Signaling Pathway (AID 444; active = well fitted curve in either direction with a large enough effect, not every such curve was filed as active;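 also: carbachol stimulus at about its EC50 of 1 µM final; % is scaled to controls: 0 for no effect and ±100 for the full control effect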); conditions: Jurkat NFAT-bla M1, carbachol, beta-lactamase ratio, 5 h; at 7.69 µM (top of the series) unless noted
Procedure, shortened: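 Jurkat cells carrying an NFAT-driven β-lactamase reporter and co-transfected muscarinic M1 receptor were treated with compound plus carbachol (1 uM final, an EC50 level) for 5 h at 37 °C. CCF4 loading followed for 1 h at RT; 460/530 nm ratio gave %activity.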

[4] = Stat Signaling Pathway (AID 446; active = well fitted curve in either direction with a large enough effect, not every such curve was filed as active;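 also: ME-180 cervical cancer cells given 40 pM IL-6 alongside compound; SIE-controlled beta-lactamase reporter measured as 460/530 nm FRET emission ratio; % is scaled to controls: 0 for no effect and ±100 for the full control effect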); conditions: ME-180 (cervical carcinoma) SIE beta-lactamase reporter, IL-6 stimulated, 5 h; at 7.69 µM (top of the series) unless noted
Procedure, shortened: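 Emission at 460 and 530 nm (excitation 405 nm) reports SIE-controlled beta-lactamase in ME-180 cells. Cells received compound with 40 pM IL-6 for 5 hrs at 37 C; data scaled between 300 pM IL-6 and 125 nM JAK-inhibitor controls.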

[5] = molecular target: Glucocorticoid receptor (Homo sapiens) (UniProt P04150); assay: GR-GFP Redistribution (AID 450;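 active = compounds whose dose series gives a full or clear partial fitted curve of increased nuclear translocation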; also: potency is read from the fitted curve at half-maximal effect); conditions: U2OS GR-GFP nuclear translocation, laser cytometry, 2 h
Sequence of Glucocorticoid receptor (Homo sapiens) (P04150 whole entry, looked up, the tested form may be a part): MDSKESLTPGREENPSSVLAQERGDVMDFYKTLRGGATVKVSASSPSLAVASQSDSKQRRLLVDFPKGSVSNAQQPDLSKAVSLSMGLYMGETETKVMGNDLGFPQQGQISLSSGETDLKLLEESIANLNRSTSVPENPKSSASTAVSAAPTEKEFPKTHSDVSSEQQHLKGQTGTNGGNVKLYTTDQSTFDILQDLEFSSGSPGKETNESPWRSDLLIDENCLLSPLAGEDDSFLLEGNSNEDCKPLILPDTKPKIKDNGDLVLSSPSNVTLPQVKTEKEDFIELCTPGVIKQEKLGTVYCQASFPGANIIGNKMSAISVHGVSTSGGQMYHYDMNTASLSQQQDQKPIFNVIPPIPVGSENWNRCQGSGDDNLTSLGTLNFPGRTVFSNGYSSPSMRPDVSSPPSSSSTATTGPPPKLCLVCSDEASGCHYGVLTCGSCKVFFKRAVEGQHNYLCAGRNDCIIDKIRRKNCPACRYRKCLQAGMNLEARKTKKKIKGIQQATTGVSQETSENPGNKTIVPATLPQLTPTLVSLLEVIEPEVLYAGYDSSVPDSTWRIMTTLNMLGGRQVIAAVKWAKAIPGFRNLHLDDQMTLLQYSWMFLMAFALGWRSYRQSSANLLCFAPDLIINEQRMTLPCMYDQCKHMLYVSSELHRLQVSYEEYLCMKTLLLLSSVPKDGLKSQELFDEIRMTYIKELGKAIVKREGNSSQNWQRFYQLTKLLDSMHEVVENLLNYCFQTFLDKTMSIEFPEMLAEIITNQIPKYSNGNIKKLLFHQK

[6] = molecular target: Glucocorticoid receptor (Homo sapiens) (UniProt P04150); assay: GR-EFC Redistribution (AID 451; calls by dose curve; also: potency is read from the fitted curve at half-maximal effect); conditions: CHO-K1 GR-EFC translocation, beta-gal luminescence, 2 h
Procedure, shortened: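 CHO-K1 cells stably expressing nuclear-localized β-gal enzyme acceptor and GR fused C-terminally to the enzyme donor fragment; ligand-driven nuclear translocation restores β-gal by complementation. Compounds titrated up to 46 uM final, 2 h at 37 °C; luminescence read.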

[7] = molecular target: Mitogen-activated protein kinase 10 (Mus musculus) (UniProt Q61831); assay: JNK3 AlphaScreen Assay (AID 530; active = well fitted curve in either direction with a large enough effect, not every such curve was filed as active;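 also: kinase came from lysate of stimulated human HepG2 cells; signal reports phosphorylation of biotinylated GST-cJun 1-79 at Ser73 with 10 µM ATP; % is scaled to controls: 0 for no effect and ±100 for the full control effect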)
Procedure, shortened: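 Phosphorylation of biotinylated GST-cJun(1-79) at Ser73 is measured by AlphaScreen proximity luminescence. Enzyme is JNK3 in HepG2 lysates activated with interleukin-1beta and tumor necrosis factor alpha; ATP is 10 uM final.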

[8] = molecular target: 3',5'-cyclic-AMP phosphodiesterase 4B (Homo sapiens) (UniProt Q07343); assay: qHTS Assay for Inhibitors of PDE-IV (AID 607; active = well fitted activation curve with a large enough effect in the main read-out, with a control signal flat, not every such curve was filed as active; also: % of control where 0% means no effect)
Sequence of 3',5'-cyclic-AMP phosphodiesterase 4B (Homo sapiens) (Q07343 whole entry, looked up): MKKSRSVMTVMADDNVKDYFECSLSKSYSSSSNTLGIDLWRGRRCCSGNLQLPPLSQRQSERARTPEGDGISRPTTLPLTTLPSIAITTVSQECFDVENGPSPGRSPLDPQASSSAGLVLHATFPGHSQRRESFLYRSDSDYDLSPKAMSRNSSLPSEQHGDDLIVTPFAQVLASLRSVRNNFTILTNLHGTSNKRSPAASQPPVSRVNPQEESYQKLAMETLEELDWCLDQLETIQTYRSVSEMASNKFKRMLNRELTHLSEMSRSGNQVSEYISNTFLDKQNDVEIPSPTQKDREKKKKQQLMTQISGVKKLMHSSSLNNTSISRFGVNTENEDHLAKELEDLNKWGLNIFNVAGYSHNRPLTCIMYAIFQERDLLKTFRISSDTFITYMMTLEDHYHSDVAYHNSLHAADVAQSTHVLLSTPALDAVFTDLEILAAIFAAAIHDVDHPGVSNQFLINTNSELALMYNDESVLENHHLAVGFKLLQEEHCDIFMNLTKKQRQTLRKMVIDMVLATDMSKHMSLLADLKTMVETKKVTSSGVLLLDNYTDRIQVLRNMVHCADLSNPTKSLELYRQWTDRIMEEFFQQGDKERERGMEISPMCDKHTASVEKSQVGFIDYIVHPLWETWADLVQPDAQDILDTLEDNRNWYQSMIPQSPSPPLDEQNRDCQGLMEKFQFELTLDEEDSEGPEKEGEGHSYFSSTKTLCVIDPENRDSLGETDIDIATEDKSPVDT
Procedure, shortened: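 The readout is membrane depolarisation from a cAMP-sensing CNG channel, detected with a potential dye at ex 535/em 590. Cells were HEK293-derived (endogenous PDE-IV) at 1000 cells/well, titrated up to 22.9 uM final.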

[9] = molecular target: Cytochrome P450 3A4 (Homo sapiens) (UniProt P08684); assay: qHTS Assay for Activators of Cytochrome P450 3A4 (AID 885); also: nearly all actives have a fitted effect of over 65% in size
Sequence of Cytochrome P450 3A4 (Homo sapiens) (P08684 whole entry, looked up): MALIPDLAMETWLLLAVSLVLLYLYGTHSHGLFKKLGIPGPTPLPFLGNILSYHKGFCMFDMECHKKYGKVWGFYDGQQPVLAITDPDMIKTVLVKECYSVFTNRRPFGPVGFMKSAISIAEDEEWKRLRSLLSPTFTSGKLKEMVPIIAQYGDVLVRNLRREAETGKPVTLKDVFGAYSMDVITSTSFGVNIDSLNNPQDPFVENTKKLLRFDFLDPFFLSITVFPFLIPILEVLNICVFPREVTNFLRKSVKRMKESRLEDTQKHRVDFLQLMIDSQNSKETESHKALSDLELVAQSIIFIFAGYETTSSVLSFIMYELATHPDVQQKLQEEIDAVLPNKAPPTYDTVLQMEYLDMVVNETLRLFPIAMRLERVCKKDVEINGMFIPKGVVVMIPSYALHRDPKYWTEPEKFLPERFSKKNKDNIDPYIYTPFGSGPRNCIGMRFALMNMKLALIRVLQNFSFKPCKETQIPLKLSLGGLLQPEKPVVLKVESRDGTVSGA
Procedure, shortened: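 Activators are scored by enhanced luminescence from CYP3A4 conversion of luciferin-PPXE (25uM, equal to KM) to luciferin, after 60 min at RT with an NADPH-regenerating system.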

[10] = qHTS Assay for Lipid Storage Modulators (AID 1519; calls by dose curve); conditions: Drosophila S3 cells, BODIPY lipid droplet/cell ratio, laser cytometry, cells loaded with oleic acid
Procedure, shortened: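 Cells seeded at 5,000 per well were treated with compounds over a concentration series and loaded with oleic acid (400 uM, as added). Lipid droplet fluorescence (488 nm excitation, 500-530 nm channel) was read by laser-scanning cytometry and normalized to 20 uM Triacsin C.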

[11] = molecular target: Ubiquitin carboxyl-terminal hydrolase 1 (Homo sapiens) (UniProt O94782); assay: Inhibitors of USP1/UAF1: Pilot qHTS (AID 504865);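 also: rhodamine fluorescence freed from ubiquitin-rhodamine substrate followed over time; top concentration of the series differs between compounds; % is scaled to controls: 0 for no effect and ±100 for the full control effect; nearly all actives have a fitted effect of over 35% in size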
Sequence of Ubiquitin carboxyl-terminal hydrolase 1 (Homo sapiens) (O94782 whole entry, looked up): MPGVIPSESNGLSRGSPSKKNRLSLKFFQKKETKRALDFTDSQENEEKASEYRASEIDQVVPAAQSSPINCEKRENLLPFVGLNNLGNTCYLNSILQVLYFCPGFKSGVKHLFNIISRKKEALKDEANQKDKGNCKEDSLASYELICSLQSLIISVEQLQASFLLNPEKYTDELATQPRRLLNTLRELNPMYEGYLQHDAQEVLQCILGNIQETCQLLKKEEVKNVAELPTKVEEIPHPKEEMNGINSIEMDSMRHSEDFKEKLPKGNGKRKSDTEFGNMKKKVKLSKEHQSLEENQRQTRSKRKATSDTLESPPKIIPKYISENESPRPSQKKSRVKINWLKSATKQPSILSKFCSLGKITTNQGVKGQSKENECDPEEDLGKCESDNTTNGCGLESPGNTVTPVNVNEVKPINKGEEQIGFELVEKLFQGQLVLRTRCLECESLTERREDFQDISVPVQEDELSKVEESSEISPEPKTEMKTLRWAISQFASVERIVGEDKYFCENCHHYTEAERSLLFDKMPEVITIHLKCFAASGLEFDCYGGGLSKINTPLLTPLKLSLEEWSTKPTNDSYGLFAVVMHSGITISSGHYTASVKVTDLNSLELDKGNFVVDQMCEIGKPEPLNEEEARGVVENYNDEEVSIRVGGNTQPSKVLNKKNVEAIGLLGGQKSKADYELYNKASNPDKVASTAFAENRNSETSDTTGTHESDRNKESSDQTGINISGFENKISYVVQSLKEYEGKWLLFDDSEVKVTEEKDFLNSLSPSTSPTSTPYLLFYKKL
Procedure, shortened: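 USP1/UAF1 complex (1nM) preincubated with compound 15 min at room temperature, then Ub-Rho substrate (150nM final) added. Fluorescence read kinetically at 480/540 nm, 6 reads every 60 seconds. Buffer: 50mM HEPES pH 7.8, 0.5mM EDTA, 0.1 mg/ml BSA, 1mM TCEP, 0.01% Tween-20.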

[12] = molecular target: Luciferin 4-monooxygenase (Photinus pyralis) (UniProt P08659); assay: Biochemical firefly luciferase enzyme assay for NPC (AID 624030);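 also: purified P. pyralis luciferase at 10 nM with luciferin and ATP substrate; 0% = DMSO and -100% = full luciferase inhibition by PTC124 control; nearly all actives have a fitted effect of over 70% in size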
Sequence of Luciferin 4-monooxygenase (Photinus pyralis) (P08659 whole entry, looked up): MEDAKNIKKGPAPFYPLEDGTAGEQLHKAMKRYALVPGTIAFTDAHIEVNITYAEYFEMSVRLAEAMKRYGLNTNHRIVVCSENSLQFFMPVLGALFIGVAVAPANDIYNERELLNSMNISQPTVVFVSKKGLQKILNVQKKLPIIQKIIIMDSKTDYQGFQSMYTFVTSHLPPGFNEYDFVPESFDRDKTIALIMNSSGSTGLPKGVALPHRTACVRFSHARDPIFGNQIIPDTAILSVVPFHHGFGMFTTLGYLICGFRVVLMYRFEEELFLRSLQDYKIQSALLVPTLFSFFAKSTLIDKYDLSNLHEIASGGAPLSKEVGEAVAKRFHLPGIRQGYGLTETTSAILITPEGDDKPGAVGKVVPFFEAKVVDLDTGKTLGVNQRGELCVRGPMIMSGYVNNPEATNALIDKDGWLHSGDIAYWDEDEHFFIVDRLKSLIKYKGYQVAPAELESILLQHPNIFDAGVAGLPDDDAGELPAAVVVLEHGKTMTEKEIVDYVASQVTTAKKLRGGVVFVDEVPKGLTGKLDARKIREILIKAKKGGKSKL
Procedure, shortened: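 Counter-screen for direct inhibition of the luciferase enzyme by approved-drug library compounds, run at 10 nM enzyme in 50 mM Tris acetate (final). Luminescence was read within 5 min of enzyme-buffer addition and normalized to PTC124 versus DMSO (0%).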

[13] = qHTS profiling for inhibitors of Plasmodium falciparum proliferation (AID 504749);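 also: 0% = DMSO vehicle and full inhibition = artemisinin control; nearly all actives have a fitted effect of over 60% in size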; conditions: P. falciparum in erythrocytes, SYBR Green DNA, 72 h
Procedure, shortened: (§1)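 Quantitative HTS: compounds pinned into medium, infected erythrocytes added (0.3% parasitemia, 2.5% hematocrit), 72 h culture at 37 C under 5% CO2. Saponin/Triton lysis with SYBR Green I, overnight RT, then fluorescence read.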

[14] = test system: ATS189; assay: as above; conditions: P. falciparum in erythrocytes, SYBR Green DNA, 72 h; series mostly up to 12.8 µM
Procedure, shortened: as §1

[15] = test system: CP201; assay: as above; conditions: P. falciparum in erythrocytes, SYBR Green DNA, 72 h; series mostly up to 12.8 µM
Procedure, shortened: as §1

[16] = test system: CP291; assay: as above; conditions: P. falciparum in erythrocytes, SYBR Green DNA, 72 h; series mostly up to 12.8 µM
Procedure, shortened: as §1

[17] = test system: DFO2036; assay: as above; conditions: P. falciparum in erythrocytes, SYBR Green DNA, 72 h; series mostly up to 12.8 µM
Procedure, shortened: as §1

[18] = test system: PC49; assay: as above; conditions: P. falciparum in erythrocytes, SYBR Green DNA, 72 h; series mostly up to 12.8 µM
Procedure, shortened: as §1

[19] = test system: TAB113; assay: as above; conditions: P. falciparum in erythrocytes, SYBR Green DNA, 72 h; series mostly up to 12.8 µM
Procedure, shortened: as §1

[20] = measured here: cell count channel max response
[21] = measured here: lipid channel max response
[22] = at 12.8 µM (top of the series), parasite line A
[23] = at 12.8 µM (top of the series), parasite line B
[24] = at 28.7 µM (top of the series), parasite line B

COc1ccc(C[C@@H]2c3cc(OC)c(OC)cc3CC[N@+]2(C)CCC(=O)OCCCCCOC(=O)CC[N@@+]2(C)CCc3cc(OC)c(OC)cc3[C@H]2Cc2ccc(OC)c(OC)c2)cc1OC
6.6%: max response [10, 21]
15.3%: max response [10, 20]
inactive: activity change, negative = inhibition [1] -6.73% [at 17.2 µM] | Potency [2] | activity change, negative = inhibition [3] -23.4% [at 17.2 µM] | activity, negative = inhibition [4] 10.6% [at 17.2 µM] | Potency [5] > 20.6 µM | Potency [6] > 20.6 µM | Potency [7] | Potency [8] | Potency [9] | activity change, negative = inhibition ([10]; at 25.7 µM (top of the series)) -3.87% | Potency [11] | outcome [12] | activity, negative = inhibition [13, 22] -5.94% | activity, negative = inhibition [13, 23] 13.8% | Potency [14] | Potency [15] | Potency [16] | Potency [17] | Potency [18] | Potency [19]

CN1CCN(c2nc(-c3cccc(NS(C)(=O)=O)c3)nc3ccccc23)CC1
7.68%: max response [10, 20]
inactive: activity change, negative = inhibition [1] 2.06% | activity, negative = inhibition [4] -8.68% | Potency [5] > 46 µM | Potency [6] > 46 µM | Potency [7] | activity change, negative = inhibition ([10]; at 57.5 µM (top of the series)) 4.29% | Potency [11]
8.93%: max response [10, 21]

COC(=O)C1OC(=O)C2OC23[C@]2(C)C(O)CC4C(C)(C)C(OC(C)=O)CC(OC(C)=O)[C@@]4(C)C2CC[C@@]13C (stereo not given in full)
17.5% and 7.5%: max response [10, 20]
inactive: Potency [9] | activity change, negative = inhibition ([10]; at 57.5 µM (top of the series)) -1.67% and 3.12% | Potency [11]
17.7% and 13.2%: max response [10, 21]

Nc1ccccc1C(=O)CC(N)C(=O)O (stereo not given)
inactive: activity change, negative = inhibition ([10]; at 57.5 µM (top of the series)) 9.57% and 2.83%
21.6% and 17.6%: max response [10, 21]
10.9% and 14.4%: max response [10, 20]

C[N+]1(C)CCC[C@@H](OC(=O)C(O)(c2ccccc2)c2ccccc2)C1
inactive: activity change, negative = inhibition [1] 3.62% [at 17.2 µM] | Potency [2] | activity, negative = inhibition [4] 11.2% [at 17.2 µM] | Potency [5] > 20.6 µM | Potency [6] > 20.6 µM | Potency [7] | Potency [8] | activity change, negative = inhibition ([10]; at 25.7 µM (top of the series)) -3.46% | Potency [11] | outcome [12] | activity, negative = inhibition [13, 22] 9.41% | activity, negative = inhibition [13, 23] 6.69% | Potency [14] | Potency [15] | Potency [16] | Potency [17] | Potency [18] | Potency [19]
active: activity change, negative = inhibition [3] -62.4% [at 17.2 µM]
-16.2%: max response [10, 21]
-12.3%: max response [10, 20]

CN(C)CCOC(c1ccccc1)c1ccccc1 (tested in a mixture with another compound)
-0.682%: max response [10, 20]
active: activity change, negative = inhibition [3] -93.6% [at 17.2 µM]
-4.36%: max response [10, 21]
inactive: activity change, negative = inhibition [1] 27.4% [at 17.2 µM] and 19.6% [at 17.2 µM] | Potency [7] | Potency [8] | activity change, negative = inhibition ([10]; at 25.7 µM (top of the series)) -3.15%

N=c1ccn2c(n1)OC1C(O)C(CO)OC12 (stereo not given)
0.631% and 1.94%: max response [10, 20]
7.88% and 22.5%: max response [10, 21]
inactive: activity change, negative = inhibition ([10]; at 57.5 µM (top of the series)) 3.87% and 5.45% | Potency [11]

C1CCN2C[C@H]3C[C@H](CN4CCCCC34)C2C1 (stereo not given in full)
19.7% and 18.8%: max response [10, 21]
17.1% and 11%: max response [10, 20]
inactive: activity change, negative = inhibition ([10]; at 57.5 µM (top of the series)) 2.4% and 4.93% | Potency [11]

O=c1[nH]cnc2c1ncn2C1OC(CO)C(O)C1O (stereo not given)
8.98% and -19.5% and -3.51%: max response [10, 20]
inactive: activity change, negative = inhibition ([10]; at 57.5 µM (top of the series)) 5.69% and -3.39% and 2.45% | Potency [11] | outcome [12] | activity, negative = inhibition [13, 24] 13.3% | Potency [14] | Potency [15] | Potency [16] | Potency [17] | Potency [18] | Potency [19]
14% and -19.8% and 0.274%: max response [10, 21]

CN[C@@H]1[C@H](O[C@@H]2O[C@H](CO)[C@@H](N)[C@H](O)[C@@H]2O)O[C@H]2C[C@@H](N)[C@@H](O[C@H]3[C@@H](O)[C@H](O)[C@H](N)C[C@@H]3N)O[C@H]2[C@H]1O
-10.4%: max response [10, 20]
-11.9%: max response [10, 21]
inactive: activity change, negative = inhibition [1] 3.97% [at 17.2 µM] | Potency [2] | activity change, negative = inhibition [3] -18% [at 17.2 µM] | activity, negative = inhibition [4] -2.35% [at 17.2 µM] | Potency [5] > 20.6 µM | Potency [6] > 20.6 µM | Potency [7] | Potency [8] | activity change, negative = inhibition ([10]; at 25.7 µM (top of the series)) -1.23% | Potency [11] | outcome [12] | activity, negative = inhibition [13, 22] -1.02% | activity, negative = inhibition [13, 23] -5.91% | Potency [14] | Potency [15] | Potency [16] | Potency [17] | Potency [18] | Potency [19]

CCN1CCC[C@@H]1CNC(=O)c1cc(S(N)(=O)=O)ccc1OC
inactive: activity change, negative = inhibition [1] 5.34% [at 38 µM] and 0.665% [at 38 µM] | Potency [2] | activity change, negative = inhibition [3] -3.07% [at 38 µM] and -10.9% [at 38 µM] | activity, negative = inhibition [4] 26.6% [at 38 µM] | Potency [5] > 46 µM | Potency [6] > 46 µM | Potency [7] | Potency [8] | activity change, negative = inhibition ([10]; at 57.5 µM (top of the series)) 3.26%
-12.9%: max response [10, 20]
-11.7%: max response [10, 21]

CC1(C)S[C@@H]2[C@H](NC(=O)[C@H](C(=O)O)c3ccsc3)C(=O)N2[C@H]1C(=O)O
-10.5%: max response [10, 20]
inactive: activity change, negative = inhibition [1] -4.81% [at 17.2 µM] and 2.77% [at 17.2 µM] | Potency [2] | activity change, negative = inhibition [3] -7.87% [at 17.2 µM] and 25.2% [at 17.2 µM] | activity, negative = inhibition [4] 6.96% [at 17.2 µM] and -0.401% [at 17.2 µM] | Potency [5] > 20.6 µM | Potency [6] > 20.6 µM | Potency [7] | Potency [8] | activity change, negative = inhibition ([10]; at 25.7 µM (top of the series)) 1.08% | Potency [11] | outcome [12] | activity, negative = inhibition ([13]; at 28.7 µM (top of the series), parasite line A) -4.85% | activity, negative = inhibition [13, 24] 17.9% | Potency [14] | Potency [15] | Potency [16] | Potency [17] | Potency [18] | Potency [19]
-8.09%: max response [10, 21]

Reference: PubChem BioAssay (NCATS)
